Source: PubChem BioAssay (National Center for Advancing Translational Sciences (NCATS))
TDP-43 yeast inh: TDP-43 toxicity inhibition in yeast; TDP-43 expressing yeast growth rescue, BacTiter-Glo, 24 h; Potency, µM (highest dose often 46.1 µM), hits mostly activators; 410,000 compounds, 1.8% hits; also: nearly all actives have a fitted effect of over 50% in size
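Luminescence from BacTiter-Glo reports growth of TDP-43-expressing yeast after 24 hr at 30 deg C with compound. Cells were raffinose-pregrown to mid-log, then seeded in galactose medium at OD600=0.02.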
aSyn yeast inh: rescues yeast growth from alpha-synuclein toxicity; 370,000 compounds, 0.14% hits; Potency, µM (series often up to 46.1 µM), usual class: activators; AID 652106; Yeast expressing alpha-synuclein, growth rescue, BacTiter-Glo, 24 h; also: nearly all actives have a fitted effect of over 65% in size
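Screening used galactose-induced yeast with toxic alpha-synuclein levels, exposed to compound for 24 hr at 30 deg C. Cell growth, read with BacTiter-Glo luminescence, gave the measured signal.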
FUS suppressor: rescues growth of FUS-expressing yeast; Potency, µM (titrated, usually from 76.6 µM), most hits filed as activators; AID 1347120; 390,000 compounds, 0.24% hits; S. cerevisiae FUS-expressing, growth rescue, OD600, 24 h; also: nearly all actives have a fitted effect of over 55% in size
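Toxicity suppression screen in FUS-yeast. Cells induced with 2% galactose, starting OD 0.005, treated 24hr at 30C with compounds at multiple final concentrations; growth by OD600.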
PTHR1 ag: agonists of human PTHR1 parathyroid hormone receptor; 410,000 compounds, 0.075% hits; Potency, µM (highest dose often 115 µM), usual class: activators; HEK293 GP2 PTHR1 cells, GloSensor cAMP luminescence, 1 h; AID 743266; also: nearly all actives have a fitted effect of over 55% in size
Target sequence (Q03431 whole entry, looked up): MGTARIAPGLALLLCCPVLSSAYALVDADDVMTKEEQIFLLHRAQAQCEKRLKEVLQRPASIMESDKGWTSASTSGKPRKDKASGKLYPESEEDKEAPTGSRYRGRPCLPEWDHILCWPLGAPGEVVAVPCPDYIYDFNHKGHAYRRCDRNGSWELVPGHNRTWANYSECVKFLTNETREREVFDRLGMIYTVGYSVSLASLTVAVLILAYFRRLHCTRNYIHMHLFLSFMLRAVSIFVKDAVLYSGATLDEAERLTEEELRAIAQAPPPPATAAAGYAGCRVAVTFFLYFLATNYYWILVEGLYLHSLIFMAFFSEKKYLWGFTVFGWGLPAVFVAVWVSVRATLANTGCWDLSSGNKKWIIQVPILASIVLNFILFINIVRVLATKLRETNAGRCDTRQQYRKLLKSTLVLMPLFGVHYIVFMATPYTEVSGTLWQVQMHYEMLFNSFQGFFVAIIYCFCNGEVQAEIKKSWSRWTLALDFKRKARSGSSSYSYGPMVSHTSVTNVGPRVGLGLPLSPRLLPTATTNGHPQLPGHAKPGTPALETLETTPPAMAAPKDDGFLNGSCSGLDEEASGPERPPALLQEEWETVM
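HEK-293-derived GP2 cells expressing PTHR1 and a GloSensor cAMP reporter, 3,000/well, plated overnight, given luciferin plus IBMX (each 0.5 mM as added) for 1 h at 37 °C, then compound for 1 h at 37 °C. Luminescence was read after 15 min at room temperature.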
Abeta yeast res: compounds reversing amyloid beta toxicity in yeast | Potency, µM (series often up to 46.1 µM), usual class: activators | yeast expressing A-beta42, growth rescue, OD600, 48 h; response scale: 0% DMSO, 100% iron-clioquinol control | AID 1347071 | 410,000 compounds, 0.063% hits; also: nearly all actives have a fitted effect of over 55% in size
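Yeast A-beta toxicity model in growth medium with pinned compounds, 48 h at 30 C; growth read as absorbance at 600 nm. Normalized to FeCl3/clioquinol equimolar mix (positive) and DMSO (negative).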
LDHA block: blocks human lactate dehydrogenase A; P00338; purified LDHA, NADH/diaphorase-resazurin fluorescence; active compounds read low; activity change, % (values are at about 110 or 230 µM); 480,000 compounds, 0.15% hits; AID 1347041; in the data active = activity change below about -30%; inconclusive = mostly about -25% to -30%
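LDH5 2 nM; NADH 0.06 mM, pyruvate 0.2 mM; 200 mM Tris pH 7.4, EDTA, Tween-20; 5 min RT. Detection: diaphorase 0.133 mg/mL + resazurin 37 µM, fluorescence ex540/em590 at 0 and 20 min; normalized to enzyme-free and DMSO wells.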
Numbers stand for hits; i = inactive; ? = inconclusive; nt = not tested or not shown; ! = repeats disagree. An excerpt weighted towards active compounds, which were near 1.9% of everything screened. Unless noted, calls follow the shape of the dose curve; as a rule, active = well fitted curve in the direction sought with a large enough effect; inconclusive = small, poorly fitted or top-dose-only effect, or another doubt; inactive = no such curve, though single readings can be large; an effect the other way counts as inactive or inconclusive.

SMILES | TDP-43 yeast inh | aSyn yeast inh | FUS suppressor | PTHR1 ag | Abeta yeast res | LDHA block
CC(=O)c1sc(N/N=C\c2cccc(Br)c2)nc1C | 18µM | i | ? | i | i | i
Cc1ccc(-c2c3c(=O)n(C)c(=O)n(C)c3c3c(-c4cccc(C)c4)nc4ccccc4n23)cc1 | ? | nt | i | i | i | i
Cc1cc(C)cc(C(=O)O/N=C(\N)c2ccc(Br)cc2)c1 | 35µM | i | i | i | i | i
Cn1c(=O)c2c(ncn2CCC(=O)Nc2cccc(Cl)c2)n(C)c1=O | nt | nt | nt | nt | nt | i
O=C(COc1ccc(Cl)cc1Cl)NNC(=S)NC(=O)c1ccco1 | 18µM | 10µM | i | i | ? | i
c1ccc2oc(CCc3nc4ccccc4o3)nc2c1 | i | i | nt | i | i | i
Fc1ccc(NCc2cccn2-c2nnc(N3CCOCC3)s2)cc1 | i | i | i | i | i | i
O=C(C[n+]1ccccc1Cl)c1ccc2ccccc2c1 | nt | i | nt | nt | nt | i
COCC(C)NCC(=O)NC(C)CCc1ccccc1 (stereo not given) | i | i | nt | i | i | -30.4
CCOc1ccc(/C=N/NC(=S)NC2CC3C=CC2C3)cc1 (stereo not given) | i | i | i | i | 7.9µM | i
CC(=O)N1CCN(c2ncnc3sc(-c4ccccc4)cc23)CC1 | i | i | i | i | i | i
O=C(Nc1nc(-c2ccccc2)c(-c2ccccc2)o1)c1ccc(F)cc1 | ? | ? | i | i | 11µM | i
CC1CCCC(C)N1C(=O)CSc1nc2cc(Cl)ccc2s1 (stereo not given) | nt | nt | nt | nt | nt | i
N#CCCN1CCN(C(C(=O)O)c2c(-c3ccccc3)[nH]c3ccccc23)CC1 (stereo not given) | nt | nt | nt | nt | nt | i
O=C(Nc1cccs1)Nc1ccc(F)cc1F | 14.1µM! | i | i | i | i | i
CCOC(=O)c1c(-c2ccccc2)csc1NC(=O)c1nc(S(=O)(=O)CC)ncc1Cl | 3.98µM | nt | i | i | i | i
CCN(CC)CCCNC(=O)c1nc(-c2cccc3[nH]ccc23)no1 | nt | nt | nt | nt | nt | i
COc1ccccc1-c1ccc([C@@H]2C[C@H]3[C@H](CON3C)CN2C(=O)c2ccco2)cc1 | i | i | i | i | i | -32.2
Cc1ccc(CNC(=O)COc2cc(O)c3c(c2)OC(C)(C)CC3=O)cc1 | 12.6µM | i | ? | i | i | i
Cc1noc2ncnc(N3CCN(c4ccccc4F)CC3)c12 | 22µM | ? | i | i | i | i
O=C(NC(=S)NNC(=O)c1ccco1)c1ccc(Br)cc1 | 3.5µM | ? | i | i | i | i
COc1ccc(Cl)cc1NC(=S)NCCSc1ccc(C)cc1 | 22µM | i | nt | i | i | i
COc1cc2[nH]c(C(=O)N3CCN(c4ccccc4F)CC3)cc2c(OC)c1OC | 35.5µM | i | i | i | i | i
CC1Sc2ccc(C(=O)NNC(=O)CSc3cccc4cccnc34)cc2NC1=O (stereo not given) | nt | nt | nt | nt | nt | i
Cc1ccc(Nc2ccc(C)cc2)cc1 | nt | nt | nt | nt | nt | i
SMILES | TDP-43 yeast inh | aSyn yeast inh | FUS suppressor | PTHR1 ag | Abeta yeast res | LDHA block
Cc1ccccc1Nc1ncnc2c1cnn2C | i | i | i | i | i | i
CCN(CC)S(=O)(=O)c1ccc(NC(=O)CN(c2ccccc2)S(C)(=O)=O)cc1 | nt | nt | nt | nt | nt | i
O=C(NCCCc1ccccc1)[C@H](Cc1c[nH]c2ccccc12)NC1(C(=O)NCCc2c[nH]c3ccccc23)CCOCC1 | nt | nt | 22.4µM | nt | nt | nt
Cc1ccc(C2(C)NC(=O)N(CC(=O)N3c4ccccc4NC(=O)CC3C)C2=O)cc1 (stereo not given) | i | 3.55µM | i | i | i | i
N#Cc1nc(-c2ccc(F)cc2)oc1N1CCN(c2ccccc2)CC1 | nt | nt | nt | nt | nt | i
Oc1cccc(Nc2ccccc2)c1 | 13µM | i | i | i | i | i
Cc1cccc(COC[C@H](CC(C)C)N2CCN(C(=O)c3ccc(C(C)(C)C)cc3)CCC2=O)c1 | 22µM | i | ? | i | i | i
CC(C)NC(=O)C(=O)Nc1ccc2c(c1)N(S(=O)(=O)c1cccs1)CCC2 | i | i | i | i | i | i
CN(C)c1ccc(C(CNC(=O)/C=C/c2ccco2)c2c[nH]c3ccccc23)cc1 (stereo not given) | nt | nt | nt | nt | nt | i
COc1ccc(/C=C2/C(=O)ON=C2C)cc1Br | i | i | i | i | i | i
Cc1ccc(C2(C)NC(=O)N(CC(=O)N3CCc4ccccc43)C2=O)cc1 (stereo not given) | i | i | i | i | i | i
CC[C@]12c3[nH]c4cc(-c5ccco5)ccc4c3CCN1C(=O)[C@@H](CC(=O)NCc1ccc(OC)c(OC)c1)C[C@@H]2C(=O)N1CCN(C(=O)c2ccco2)CC1 | i | i | 35µM | i | i | i
Cc1ccc(S(=O)(=O)N(CC(O)Cn2c3ccccc3c3ccccc32)c2cccc(C(=O)N(C)C)c2)cc1 (stereo not given) | i | i | ? | i | i | i
O=C(Cc1ccc2c(c1)CCC2)Nc1ccc(-c2nccs2)cc1 | nt | nt | nt | nt | nt | i
CCOC(=O)Cn1c(=O)n2nc(Cc3ccccc3)nc2c2c3c(sc21)COC(C)(C)C3 | nt | nt | nt | nt | nt | i
CN1OC[C@@H]2CN(C(=O)c3ccco3)[C@H](c3ccc(-c4ccc(C#N)cc4)cc3)C[C@@H]21 | i | i | ? | i | i | i
O=C(c1cccs1)N1C[C@@H](n2cc(C3CC3)nn2)[C@H](O)C[C@@H]1c1ccc(Cl)cc1 | i | i | i | i | i | -35.9
O=C(O)CCCNC(=O)Cn1ccc2ccc(Br)cc21 | nt | nt | nt | nt | nt | i
c1ccc(CNc2ncnc3sc4c(c23)CCCC4)nc1 | 13µM | i | i | i | i | i
CC(C)(C)C(=O)Nc1ccc(C(=O)N/N=C/c2ccccc2OC(=O)c2ccccc2)cc1 | i | i | ? | i | i | i
C=CCn1cccc(C(=O)Nc2ccc(Cl)cc2)c1=O | 10µM | i | i | i | i | i
CCN1CCN(c2ccc(NC(=O)CCc3c(C)nc4c(-c5ccccc5)c(C)nn4c3C)cc2)CC1 | i | i | i | i | i | i
Cc1ccc(-c2nc(SCc3cc(=O)n4nc(C5CC5)sc4n3)n[nH]2)cc1 | nt | nt | nt | nt | nt | i
CCc1ccc(NS(=O)(=O)c2cc(-c3ccno3)oc2C)cc1 | nt | nt | nt | nt | nt | i
CC(C)CNC(=O)c1cc2cc(N(C)S(=O)(=O)c3ccc(Cl)cc3)ccc2s1 | nt | nt | nt | nt | nt | i
SMILES | TDP-43 yeast inh | aSyn yeast inh | FUS suppressor | PTHR1 ag | Abeta yeast res | LDHA block
COc1ccc2c(c1)CC[C@@H]1[C@@H]2CC[C@]2(C)[C@@H](C(=O)O)C[C@@H]12 | 20µM | i | i | i | i | i
Fc1ccccc1-n1cc(-c2ccccc2)[nH]c1=S | 13µM | i | i | i | ? | i
COC1=C(OC)C(=O)C(Sc2ccc3ccccc3c2)=CC1=O | ? | 14.1µM | nt | i | i | i
COc1ccc(C(=O)NNC(=S)NC(=O)c2ccco2)cc1 | ? | i | i | i | i | i
O=C(OCc1nc2scc(-c3ccccc3)c2c(=O)[nH]1)c1ccco1 | 35µM | i | i | i | ? | i
C#Cc1cccc(NC(=O)Cc2ccc(OC)cc2)c1 | nt | nt | nt | nt | nt | i
O=c1c(Cl)c(Nc2cccc(Cl)c2)cnn1-c1nc2ccccc2s1 | i | i | i | i | i | i
O=[N+]([O-])c1cccc(CN2CCCCCC2)c1 | i | i | i | i | i | i
Cc1cc(N2CCN(C(=O)c3cccs3)CC2)c(F)cc1[N+](=O)[O-] | 13µM | i | i | i | i | i
CCOC(=O)N1CCN(C(=O)C[C@@H]2C[C@@]3(C(=O)OC)CCCCC=C3N(Cc3ccc(Cl)cc3Cl)C2=O)CC1 | 22µM | i | ? | i | i | i
